# Legend:
# Conditions in all cases: Compound Concentration (nM):1000
# ERK4 = tested on: T1, ERK4
# T1 construct: gene MAPK4
# ERK5 = tested on: T2, ERK5
# T2 construct: gene MAPK7
# ERK8 = tested on: T3, ERK8
# T3 construct: gene MAPK15
# ERN1 = tested on: ERN1
# FAK = tested on: T4, FAK
# T4 construct: gene PTK2
# FER = tested on: FER
# FES = tested on: FES
# FGFR1 = tested on: FGFR1
# FGFR2 = tested on: FGFR2
# FGFR3(G697C) = tested on: FGFR3(G697C)
# 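Further: KINOMEscan scanMAX binding as percent activity remaining versus control; lower means stronger binding.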
Structure (SMILES),Percent Control (ERK4),Percent Control (ERK5),Percent Control (ERK8),Percent Control (ERN1),Percent Control (FAK),Percent Control (FER),Percent Control (FES),Percent Control (FGFR1),Percent Control (FGFR2),Percent Control (FGFR3(G697C))
COc1cc(C=NNc2ncnc3c2cnn3-c2ccccc2)ccc1O [GW513184X],37%,100%,22%,100%,100%,100%,100%,100%,100%,100%
COc1cccc(-n2ncc3c(N/N=C/c4ccncc4)ncnc32)c1 [GW784752X],58%,100%,17%,72%,100%,100%,100%,87%,100%,92%
CCc1ccc(Oc2nccc(-c3c(-c4ccc(F)cc4)ncn3C3CCNCC3)n2)cc1 [SB-242719],100%,100%,100%,75%,100%,67%,97%,100%,100%,91%
COc1ccc2cc(-c3c(-c4ccncc4)nc(-c4ccc(S(C)(=O)=O)cc4C)n3C)ccc2c1 [SB-633825],74%,89%,100%,74%,85%,77%,81%,73%,73%,86%
O=C1Nc2ccc(C(=O)c3ccco3)cc2C1=Cc1cc(Cl)c(O)c(Cl)c1 [GW406108X],100%,100%,100%,66%,100%,100%,99%,100%,75%,100%
COc1cc(/C=N/Nc2ncnc3[nH]ncc23)ccc1O [GW578748X],72%,100%,93%,53%,100%,100%,100%,81%,100%,88%
NS(=O)(=O)c1ccc(N/N=C2\C(=O)Nc3ccc(C(=O)NCCc4c[nH]cn4)cc32)cc1 [GW300660X],100%,100%,18%,82%,100%,100%,100%,100%,100%,100%
CC1=C(C(=O)Nc2ccc3[nH]ncc3c2)C(c2ccc3ccccc3c2)CC(=O)N1 (centres unmarked) [GSK270822A],100%,100%,100%,78%,100%,77%,84%,72%,66%,78%
CCS(=O)(=O)c1ccc(OC)c(Nc2ncc(-c3cccc(F)c3)o2)c1 [GW621970X],100%,100%,100%,100%,100%,100%,100%,25%,22%,7.2%
Cl.c1ccc(Cc2nc3ccc(Nc4ncnc5ccccc45)cc3[nH]2)cc1 [GR269666A],100%,100%,92%,93%,100%,88%,100%,100%,100%,100%
COC(=O)Nc1nc2ccc(Oc3ccc(NC(=O)Nc4cc(C(F)(F)F)ccc4F)cc3)cc2s1.Cl [GW693917A],95%,100%,8.5%,56%,92%,100%,88%,51%,30%,59%

# From publication PMC7826789 (International Journal of Molecular Sciences, 2021)
